AddAB inh = less growth of phage-infected E. coli with AddAB. E. coli expressing H. pylori AddAB, absorbance growth. inhibition, % at 11.9 µM. 330,000 tested, 0.29% active; in the data active = inhibition above about 12%;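 also: 0% = vehicle wells of infected cells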
E coli growth-1 = inhibitors of Escherichia coli growth. OD600, 23 h; stronger effect = lower value. OD600 absorbance (concentration not given with the values). 330,000 tested, 0.21% active. AID 1053175;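 active = OD600 absorbance below the run mean of sample wells minus 3.6 SD, in any replicate, cut at about 0.56 in these data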
phage Ecoli inh = E. coli growth loss with phage present. inhibition, % at 11.9 µM. 360,000 tested, 0.26% active. growth absorbance; in the data active = inhibition above about 11%
Tat transport = inhibitors of E. coli Tat protein transport; 340,000 tested, 0.036% active; E. coli MC4100 TorA-mCherry Tat export, fluorescence; AID 488895; inhibition, % at 10 µM;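 active = mean replicate inhibition at least 50% and at least half of replicates individually reaching 50%; inconclusive = only one of the two criteria met; inactive = neither criterion met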;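 also: exported cargo escapes ClpAP degradation while cytoplasmic cargo is degraded and loses fluorescence; 0% = median of neutral control wells and 100% = median of NaSCN control wells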
E coli growth-2 = counter-screen for AddAB inhibitors: E. coli growth inhibition; inhibition, % at 11.9 µM; E. coli V3065 growth, OD600 absorbance, 18 h; AID 449728; 330,000 tested, 0.27% active;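 active = inhibition above the campaign's mean inhibition across all tested compounds plus 3 SD, cut at about 9.9% in these data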;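 also: uninfected addAB+ strain grown without phage in ampicillin broth; 0% = DMSO wells and 100% = ciprofloxacin 0.95 µg/ml wells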
AddAB confirm = confirmation screen: growth loss of phage-infected E. coli expressing H. pylori AddAB. AID 488942. inhibition, % at 11.9 µM. E. coli V3065 expressing H. pylori AddAB, T4 phage, OD; T4 phage with gene 2 nonsense mutations. 880 tested, 64% active. shares compounds with AddAB inh;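 active = mean inhibition above a set limit taken from the earlier primary screen, cut at about 13% in these data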;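 also: higher means less bacterial growth since AddAB block lets phage replicate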
RecBCD counter = AddAB counter-screen: growth loss of RecBCD+ E. coli infected with mutant T4 phage | shares compounds with AddAB inh | inhibition, % at 11.9 µM | E. coli V66 + mutant T4 phage, OD growth | 880 tested, 73% active;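 active = mean inhibition above the mean of solvent-only control wells plus 3 SD, cut at about 4% in these data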;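 also: optical density read after an 18 h incubation at 37 °C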
bact viab count = counter-screen for AddAB inhibitors: inhibitors of bacterial viability | shares compounds with AddAB inh | absorbance (AddAB counterscreen) | inhibition, % at 11.9 µM | 880 tested, 35% active; in the data active = inhibition above about 25%
RecBCD conf = confirmation: growth loss of phage-infected RecBCD+ E. coli (RecBCD inhibitor screen); shares compounds with phage Ecoli inh; E. coli V66 + T4 2- phage, growth OD; inhibition, % at 11.9 µM; 890 tested, 45% active; AID 651982;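 active = mean inhibition over triplicates exceeding the hit threshold derived in the original primary screen, cut at about 11% in these data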
Ecoli viability = counter-screen for RecBCD inhibitors: inhibitors of bacterial viability. shares compounds with phage Ecoli inh. AID 651983. 890 tested, 29% active. E. coli viability, absorbance (OD) growth. inhibition, % at 11.9 µM; in the data active = inhibition above about 20%;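 also: E. coli strain V66 grown with compound alone and no phage infection; 0% = bacteria with DMSO vehicle only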
AddAB counter = growth loss of phage-infected AddAB E. coli, RecBCD counter-screen. shares compounds with phage Ecoli inh. E. coli expressing H. pylori AddAB + T4 phage, OD growth; gene 2 mutant T4, recBCD-deleted host. inhibition, % at 11.9 µM. 890 tested, 45% active;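 active = mean inhibition above the solvent-only control wells' mean plus 3 SD, cut at about 22% in these data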;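 also: higher means less bacterial growth from phage killing when AddAB is blocked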
* = called active by the depositor; ? = inconclusive; . = no result shown; ! = not confirmed by another sample. In the library only some 0.51% were active in any assay of this set; here they are far more common.

SMILES	AddAB inh	E coli growth-1	phage Ecoli inh	Tat transport	E coli growth-2	AddAB confirm	RecBCD counter	bact viab count	others
COc1ccc(/C=N/NC(=O)c2nc(-c3ccccc3)n(-c3ccccc3)n2)c(O)c1	21*	.	22*	-6	19*	11	19*	9	RecBCD conf=11*;Ecoli viability=14;AddAB counter=20
CCN(Cc1ccccc1)c1ccc(/C=N/N2CCOCC2)cc1	-1	.	3	-6	2	.	.	.
CC1CN(C(C)CO)C(=O)c2cc(NC(=O)Nc3ccccc3)ccc2OC1CN(C)S(=O)(=O)c1cn(C)cn1 (stereo not given)	.	0.68	.	.	.	.	.	.
CC(=O)N1CCc2c(sc(NC(=O)c3ccc([N+](=O)[O-])o3)c2C#N)C1	.	0.67	8	3	.	.	.	.
CC(C)C1COCCS(=O)(=O)N1Cc1ccccc1F (stereo not given)	.	0.66	.	.	.	.	.	.
O=C(NC1CC1)C1=CC(c2ccc(C(F)(F)F)cc2)CC(OCCCCO)O1 (stereo not given)	.	0.72	.	.	.	.	.	.
Cc1ccc(S(=O)(=O)C=Cc2ccccc2)cc1	.	0.66	.	.	.	.	.	.
N#Cc1ccc(NC(=O)Nc2ccc(Cl)cc2)cc1	16*	0.49*	13*	6	15*	16*	18*	16	RecBCD conf=14*;Ecoli viability=17;AddAB counter=20
CC(=O)Nc1ccc2nc(SCC(=O)Nc3ccc(N4CCOCC4)c(Cl)c3)sc2c1	2	0.67	3	-6	-3	.	.	.
CCCCCCC(=O)N1CCN(c2cc3c(cc2F)c(=O)c(C(=O)O)cn3CC)CC1	10	.	3	-2	8	.	.	.
CCc1nnc(NS(=O)(=O)c2ccc(NC(=S)Nc3ccc(F)cc3)cc2)s1	15*	0.65	16*	6	9	-5	1	-1	RecBCD conf=3;Ecoli viability=2;AddAB counter=8
N/C(=N\OC(=O)Nc1ccccc1)c1ncc([N+](=O)[O-])s1	12	.	5	-15	9	.	.	.
O=C(O)c1cccc(NC(=S)NC(NC(=O)c2ccco2)C(Cl)(Cl)Cl)c1 (stereo not given)	1	0.69	-1	-1	-1	.	.	.
Cn1cnc([N+](=O)[O-])c1Sc1ncnc2nc[nH]c12	2	0.7	2	-2	1	.	.	.
CN(C)c1ccc(O)c2c1CC1CC3[C@@H](N(C)C)C(=O)C(C(N)=O)C(=O)[C@]3(O)C(=O)C1C2=O (stereo not given in full)	98*	.	101*	145*	102*	100*	100*	102*	RecBCD conf=100*;Ecoli viability=101*;AddAB counter=98*
COc1cccc(/C=N/NC(=O)c2ccc(-c3ccccc3)cc2)c1O	19*	.	19*	2	17*	6	16*	4	RecBCD conf=7;Ecoli viability=10;AddAB counter=19
O=C(CSC1=NNC(c2ccccn2)S1)Nc1ccccc1 (stereo not given)	13*	0.66	11*	-15	9	35*	14*	21	RecBCD conf=10;Ecoli viability=13;AddAB counter=38*
CC(C)COc1ccc(Cc2cnc(N)nc2N)cc1	12*	0.24*	16*	-5	7	-1	9.2*	3	RecBCD conf=7;Ecoli viability=5;AddAB counter=11
NCCc1cnc[nH]1	1	0.65	13*!	-5	1	.	.	.	RecBCD conf=-6;Ecoli viability=-8;AddAB counter=2
CCC(=O)c1cn(CC(=O)Nc2ccc(OC)cc2)c2ccccc12	13*	.	11*	-10	14*	12	11*	9	RecBCD conf=3;Ecoli viability=6;AddAB counter=5
O=S(c1cc(Cl)cc(Cl)c1O)c1cc(Cl)cc(Cl)c1O	.	.	10	.	.	.	.	.
CC(=O)N1CCN(c2cc3c(cc2F)c(=O)c(C(=O)O)cn3C2CC2)CC1	102*	0.067*	96*	62*	101*	99*	99*	99*	RecBCD conf=101*;Ecoli viability=102*;AddAB counter=102*
C=CCc1cccc(/C=N/NC(=O)CNc2cccc3ccccc23)c1O	12	.	8	-6	6	.	.	.
Cc1cc(C)c2c(N=NN(C)C)[nH]nc2n1	39*	0.58	14*	2	78*	97*	8.6*	54*	RecBCD conf=12*;Ecoli viability=12;AddAB counter=70*
O=c1[nH]cnc2c1ncn2[C@H]1CC[C@@H](CO)O1	97*	.	101*	8	98*	98*	96*	98*	RecBCD conf=98*;Ecoli viability=100*;AddAB counter=99*
SMILES	AddAB inh	E coli growth-1	phage Ecoli inh	Tat transport	E coli growth-2	AddAB confirm	RecBCD counter	bact viab count	others
CNC(=S)N1CCN(c2c(F)cc3c(=O)c(C(=O)O)cn(C4CC4)c3c2OC)CC1C (stereo not given)	101*	0.045*	100*	73*	99*	100*	101*	99*	RecBCD conf=101*;Ecoli viability=103*;AddAB counter=103*
COc1cccc(-n2c(SCc3cc(=O)oc4cc(O)c(O)cc34)nc3ccccc3c2=O)c1	21*	0.69	18*	6	16*	13*	15*	17	RecBCD conf=5;Ecoli viability=7;AddAB counter=9
COc1ccc(C2CC=C(C(=O)O)C(c3cccc(Cl)c3)N2S(=O)(=O)c2ccc(C)cc2)cc1OC (stereo not given)	.	0.67	.	.	.	.	.	.
CC(=NNC(=O)C(N)=O)c1ccc2c(c1)OCCO2	.	0.66	.	.	.	.	.	.
O=C(Nc1ccc2[nH]ncc2c1)c1ccc(F)cc1	4	0.7	12*	-2	0	.	.	.	RecBCD conf=-1;Ecoli viability=-2;AddAB counter=-2
CCC(=O)NC(c1ccc(OC)cc1)c1cc(Cl)c2cccnc2c1O (stereo not given)	26*	0.65	21*	0	23*	21*	23*	18	RecBCD conf=13*;Ecoli viability=17;AddAB counter=21*
C=C1c2cccc(O)c2C(O)=C2C(=O)[C@]3(O)C(O)=C(C(N)=O)C(=O)[C@@H](N(C)C)[C@@H]3[C@@H](O)[C@H]12	57*	0.059*	100*	140*	47*	97*	99*	97*	RecBCD conf=104*;Ecoli viability=105*;AddAB counter=104*
Cc1ccc(S(=O)(=O)CCC(=O)NNC(=O)CN(C)S(=O)(=O)c2ccc(C)cc2)cc1	0	0.66	3	3	-1	.	.	.
CCCCN1C(=S)NCC1C(C)CC (stereo not given)	.	0.7	.	.	.	.	.	.
CC=CC=CC(=O)Nc1cccc(C2=NOC3(C2)CC(C(N)=O)N(C(=O)COc2ccc(Cl)cc2)C3)c1 (stereo not given)	.	0.72	.	.	.	.	.	.
C=CC[n+]1c(/C=C2\C=Cc3cc(C)ccc3N2CC)ccc2ccccc21	20*	0.53	12*	-9	22*	66*	6.6*	24	RecBCD conf=3;Ecoli viability=2;AddAB counter=36*
COP1(=O)C=CC(N(Cc2ccccc2)S(=O)(=O)c2ccccc2[N+](=O)[O-])C(C)O1 (stereo not given)	.	0.7	.	.	.	.	.	.
CCc1ccc(C(=O)/C=C/Nc2ccc(S(=O)(=O)Nc3onc(C)c3C)cc2)cc1	14*	0.67	7	4	4	-1	3	2
Oc1c(N=Nc2ccccn2)ccc2ccccc12	20*	0.75	18*	2	18*	21*	17*	18	RecBCD conf=12*;Ecoli viability=13;AddAB counter=26*

High-throughput results (PubChem)
